Reference: the supplement of paper PMC10849652
Of roughly 7,900 targets only a part is listed; those with a hit were picked by preference. About 0.6% of all pairs of compound and target were hits.

Tests used:
Test in all cases: log2 fold change, soluble protein after heating vs DMSO (PISA); higher = thermal stabilisation; K562 cells, 10 uM, 30 min; active = over 0.2 and 3.5 SD of the protein, either way, in both replicates (recomputed)
bafetinib = compound: Cc1ccc(NC(=O)c2ccc(CN3CC[C@H](N(C)C)C3)c(C(F)(F)F)c2)cc1Nc1nccc(-c2cncnc2)n1 [bafetinib]
How it was run: (§1)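 Values are thermal stability changes relative to control samples and are taken from duplicates. They are stated as log2 fold changes. Before quantification by TMTpro 16plex LC-MS/MS with equalised channel sums, K562 cells at 2×10^6 cells/mL were treated with 10 μM compound for 30 min, heated in aliquots for 3 min across 48°C-58°C, pooled, extracted in PBS with 0.5% NP-40 at 4°C, and centrifuged at 21,000xg for 90 min to give the soluble supernatant.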

[1] = compound: Cc1cccc(CC(=O)N2CCc3c2ccc(-c2cn(C)c4ncnc(N)c24)c3F)n1
How it was run: as §1

nilotinib = compound: Cc1cn(-c2cc(NC(=O)c3ccc(C)c(Nc4nccc(-c5cccnc5)n4)c3)cc(C(F)(F)F)c2)cn1 [nilotinib]
How it was run: as §1

[2] = compound: Cc1nc(Nc2n[nH]c3c2CN(C(=O)N[C@H](CN(C)C)c2ccccc2)C3(C)C)c2sccc2n1
How it was run: as §1

dasatinib = compound: Cc1nc(Nc2ncc(C(=O)Nc3c(C)cccc3Cl)s2)cc(N2CCN(CCO)CC2)n1 [dasatinib]
How it was run: as §1

[3] = compound: Cc1ncc(-c2ccnc(Nc3ccc(S(C)(=O)=O)cc3)n2)n1C(C)C
How it was run: as §1

[4] = compound: Cn1cc(-c2ccc3c(c2)CCN3C(=O)Cc2cccc(C(F)(F)F)c2)c2c(N)ncnc21
How it was run: as §1

[5] = compound: Cn1cc(-c2ccc3nnc(C(F)(F)c4ccc5ncccc5c4)n3n2)cn1
How it was run: as §1

tipifarnib = compound: Cn1cncc1[C@@](N)(c1ccc(Cl)cc1)c1ccc2c(c1)c(-c1cccc(Cl)c1)cc(=O)n2C [tipifarnib]
How it was run: as §1

mubritinib = compound: FC(F)(F)c1ccc(/C=C/c2nc(COc3ccc(CCCCn4ccnn4)cc3)co2)cc1 [mubritinib]
How it was run: as §1

[6] = compound: NC(=O)Nc1cc(-c2cccc(F)c2)sc1C(=O)N[C@H]1CCCNC1
How it was run: as §1

[7] = compound: NC(=O)c1cnc(N[C@@H]2CCCC[C@@H]2N)nc1Nc1cccc(-n2nccn2)c1
How it was run: as §1

[8] = compound: NC1(c2ccc(-c3nc4ccn5c(=O)[nH]nc5c4cc3-c3ccccc3)cc2)CCC1
How it was run: as §1

[9] = compound: NCC(=O)Nc1ccc(-n2nc(C(F)(F)F)cc2-c2ccc3c(ccc4ccccc43)c2)cc1
How it was run: as §1

entinostat = compound: Nc1ccccc1NC(=O)c1ccc(CNC(=O)OCc2cccnc2)cc1 [entinostat]
How it was run: as §1

vorinostat = compound: O=C(CCCCCCC(=O)Nc1ccccc1)NO [vorinostat]
How it was run: as §1

citarinostat = compound: O=C(CCCCCCNC(=O)c1cnc(N(c2ccccc2)c2ccccc2Cl)nc1)NO [citarinostat]
How it was run: as §1

silmitasertib = compound: O=C(O)c1ccc2c(c1)nc(Nc1cccc(Cl)c1)c1ccncc12 [silmitasertib]
How it was run: as §1

[10] = compound: O=C1NC(=O)C(c2cnc3ccccn23)=C1c1cn2c3c(cc(F)cc13)CN(C(=O)N1CCCCC1)CC2
How it was run: as §1

[11] = compound: c1cc(OCCN2CCCCC2)cc(-c2n[nH]c3ccc(-c4nnc[nH]4)cc23)c1
How it was run: as §1

Measured: log2 fold change

SURF2 (UniProt Q15527)
Chain of UniProt Q15527 (Q15527 whole entry, looked up): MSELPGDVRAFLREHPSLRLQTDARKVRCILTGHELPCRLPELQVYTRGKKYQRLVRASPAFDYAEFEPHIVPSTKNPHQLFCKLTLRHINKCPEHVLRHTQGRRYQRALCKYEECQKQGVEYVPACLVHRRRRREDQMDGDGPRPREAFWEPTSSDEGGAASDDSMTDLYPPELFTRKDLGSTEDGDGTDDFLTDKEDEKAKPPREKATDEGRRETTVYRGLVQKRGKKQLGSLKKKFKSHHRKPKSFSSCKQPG
inactive: bafetinib -0.103 | [1] 0.039 | nilotinib 0.054 | [2] -0.048 | dasatinib -0.02 | [3] 0.082 | [4] -0.012 | [5] 0.053 | tipifarnib 0.034 | mubritinib -0.013 | [6] 0.019 | [7] 0.076 | [8] 0.033 | [9] 0.088 | entinostat -0.012 | vorinostat -0.009 | citarinostat 0.06 | silmitasertib 0.079 | [10] -0.004 | [11] -0.018

SMARCE1 (UniProt Q969G3)
Chain of UniProt Q969G3 (Q969G3 whole entry, looked up): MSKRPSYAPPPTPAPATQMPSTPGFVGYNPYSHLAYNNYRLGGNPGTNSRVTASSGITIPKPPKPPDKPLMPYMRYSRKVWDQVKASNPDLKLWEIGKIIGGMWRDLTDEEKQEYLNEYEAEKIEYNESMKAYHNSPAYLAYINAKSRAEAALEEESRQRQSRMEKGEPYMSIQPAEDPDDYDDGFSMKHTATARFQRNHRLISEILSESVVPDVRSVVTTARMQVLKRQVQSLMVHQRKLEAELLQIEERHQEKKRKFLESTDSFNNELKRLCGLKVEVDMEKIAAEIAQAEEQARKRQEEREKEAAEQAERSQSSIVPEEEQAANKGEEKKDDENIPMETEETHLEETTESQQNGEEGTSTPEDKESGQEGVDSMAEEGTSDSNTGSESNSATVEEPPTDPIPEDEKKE
inactive: bafetinib -0.181 | [1] 0.041 | nilotinib -0.191 | [2] 0.16 | dasatinib -0.07 | [3] -0.055 | [4] -0.056 | [5] -0.09 | tipifarnib -0.082 | mubritinib -0.274 | [6] 0.05 | [7] 0.096 | [8] 0.218 | [9] 0.707 | entinostat 0.076 | vorinostat 0.088 | citarinostat 0 | silmitasertib 0.211 | [10] -0.008 | [11] -0.016

SLC7A6 (UniProt Q92536)
Chain of UniProt Q92536 (Q92536 whole entry, looked up): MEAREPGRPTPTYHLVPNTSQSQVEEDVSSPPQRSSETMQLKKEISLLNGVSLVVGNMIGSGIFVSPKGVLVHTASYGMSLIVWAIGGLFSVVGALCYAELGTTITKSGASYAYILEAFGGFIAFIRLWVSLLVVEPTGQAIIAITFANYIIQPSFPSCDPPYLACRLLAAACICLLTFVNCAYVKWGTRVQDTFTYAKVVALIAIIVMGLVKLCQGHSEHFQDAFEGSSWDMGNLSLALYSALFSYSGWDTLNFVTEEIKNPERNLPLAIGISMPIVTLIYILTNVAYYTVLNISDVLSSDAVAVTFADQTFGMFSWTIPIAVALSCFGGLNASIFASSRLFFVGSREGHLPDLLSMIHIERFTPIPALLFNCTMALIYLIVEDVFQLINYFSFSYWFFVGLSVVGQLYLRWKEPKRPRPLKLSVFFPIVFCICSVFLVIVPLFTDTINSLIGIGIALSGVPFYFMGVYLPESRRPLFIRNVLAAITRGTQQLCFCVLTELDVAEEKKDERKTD
inactive: bafetinib 0.042 | [1] 0.029 | nilotinib 0.046 | [2] 0.008 | dasatinib 0.04 | [3] -0.007 | [4] 0.024 | [5] -0.087 | tipifarnib -0.016 | mubritinib 0.049 | [6] -0.07 | [7] 0.089 | [8] 0.06 | [9] -0.017 | entinostat -0.029 | vorinostat -0.003 | citarinostat 0.026 | silmitasertib 0.007 | [10] -0.135 | [11] -0.049

TAX1BP1 (UniProt Q86VP1)
Chain of UniProt Q86VP1 (Q86VP1 whole entry, looked up): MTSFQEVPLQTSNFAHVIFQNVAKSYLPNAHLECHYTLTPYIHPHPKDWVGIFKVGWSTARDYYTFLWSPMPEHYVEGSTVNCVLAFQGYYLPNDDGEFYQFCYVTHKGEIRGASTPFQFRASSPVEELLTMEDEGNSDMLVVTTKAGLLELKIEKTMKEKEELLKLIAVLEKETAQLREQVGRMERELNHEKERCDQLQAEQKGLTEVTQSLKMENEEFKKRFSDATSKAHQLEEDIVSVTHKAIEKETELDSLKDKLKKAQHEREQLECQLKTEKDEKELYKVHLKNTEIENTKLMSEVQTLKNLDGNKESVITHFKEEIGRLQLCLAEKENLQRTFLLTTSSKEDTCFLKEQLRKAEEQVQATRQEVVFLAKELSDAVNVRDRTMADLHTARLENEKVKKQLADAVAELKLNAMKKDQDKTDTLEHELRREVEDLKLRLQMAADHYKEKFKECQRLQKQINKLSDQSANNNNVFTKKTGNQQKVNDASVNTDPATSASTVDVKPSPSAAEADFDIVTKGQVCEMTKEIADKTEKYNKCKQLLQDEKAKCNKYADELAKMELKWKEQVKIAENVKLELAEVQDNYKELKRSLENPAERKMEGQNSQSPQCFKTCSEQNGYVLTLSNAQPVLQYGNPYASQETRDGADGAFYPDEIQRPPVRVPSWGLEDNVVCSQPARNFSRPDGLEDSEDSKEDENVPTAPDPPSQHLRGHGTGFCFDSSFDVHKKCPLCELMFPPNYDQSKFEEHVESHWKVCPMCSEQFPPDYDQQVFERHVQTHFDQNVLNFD
inactive: bafetinib 0.011 | [1] -0.095 | nilotinib -0.086 | [2] 0.011 | dasatinib -0.024 | [3] 0.047 | [4] -0.068 | [5] 0.027 | tipifarnib 0.092 | mubritinib 0.045 | [6] 0.028 | [7] -0.062 | [8] -0.202 | [9] -0.102 | entinostat -0.013 | vorinostat -0.183 | citarinostat 0.061 | silmitasertib 0.042 | [10] -0.011 | [11] -0.081

SMAD9 (UniProt O15198)
Chain of UniProt O15198 (O15198 whole entry, looked up): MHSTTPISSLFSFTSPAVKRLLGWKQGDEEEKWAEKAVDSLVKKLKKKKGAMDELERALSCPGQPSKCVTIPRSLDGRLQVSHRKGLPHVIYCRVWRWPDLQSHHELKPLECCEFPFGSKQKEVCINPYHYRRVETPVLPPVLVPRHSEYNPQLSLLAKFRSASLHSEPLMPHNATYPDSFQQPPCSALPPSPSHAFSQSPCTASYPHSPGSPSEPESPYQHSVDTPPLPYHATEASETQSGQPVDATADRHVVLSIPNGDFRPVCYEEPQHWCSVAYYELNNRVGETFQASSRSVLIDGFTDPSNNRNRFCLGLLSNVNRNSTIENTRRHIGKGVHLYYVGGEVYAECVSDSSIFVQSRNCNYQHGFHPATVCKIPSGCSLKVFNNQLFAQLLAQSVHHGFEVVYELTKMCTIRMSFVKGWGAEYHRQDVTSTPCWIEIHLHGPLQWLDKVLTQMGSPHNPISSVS
inactive: bafetinib -0.102 | [1] -0.226 | nilotinib -0.113 | [2] 0.004 | dasatinib -0.077 | [3] -0.114 | [4] 0.058 | [5] 0.015 | tipifarnib -0.069 | mubritinib -0.067 | [6] -0.114 | [7] 0.001 | [8] -0.069 | [9] 0.05 | entinostat -0.076 | vorinostat 0.006 | citarinostat -0.017 | silmitasertib -0.055 | [10] -0.111 | [11] -0.029

SRSF2 (UniProt Q01130)
Chain of UniProt Q01130 (Q01130 whole entry, looked up): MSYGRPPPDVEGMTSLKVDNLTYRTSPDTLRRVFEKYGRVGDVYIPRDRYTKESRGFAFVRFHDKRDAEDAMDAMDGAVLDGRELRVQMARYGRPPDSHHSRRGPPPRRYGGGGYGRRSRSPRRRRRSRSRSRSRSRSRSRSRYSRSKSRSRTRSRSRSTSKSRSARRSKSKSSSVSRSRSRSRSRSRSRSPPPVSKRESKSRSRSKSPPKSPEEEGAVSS
inactive: bafetinib 0.02 | [1] -0.062 | nilotinib 0.007 | dasatinib 0.074 | [3] 0.034 | [4] -0.058 | [5] 0 | tipifarnib 0.085 | mubritinib -0.011 | [6] -0.056 | [7] 0.04 | [8] 0.139 | [9] -0.006 | entinostat -0.067 | vorinostat -0.057 | citarinostat -0.04 | silmitasertib -0.062 | [10] 0.059 | [11] -0.081
active: [2] -0.541

SLC25A36 (UniProt Q96CQ1)
Chain of UniProt Q96CQ1 (Q96CQ1 whole entry, looked up): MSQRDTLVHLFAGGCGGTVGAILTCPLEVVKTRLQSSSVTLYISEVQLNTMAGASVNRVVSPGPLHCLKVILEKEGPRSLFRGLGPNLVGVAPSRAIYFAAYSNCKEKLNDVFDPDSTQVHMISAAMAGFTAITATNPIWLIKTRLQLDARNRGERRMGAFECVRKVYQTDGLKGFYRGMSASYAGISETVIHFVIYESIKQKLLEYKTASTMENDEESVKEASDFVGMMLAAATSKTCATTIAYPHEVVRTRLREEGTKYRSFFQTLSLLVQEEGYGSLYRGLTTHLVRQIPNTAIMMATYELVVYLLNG
inactive: bafetinib -0.049 | [1] -0.003 | nilotinib -0.01 | [2] 0.182 | dasatinib -0.136 | [3] -0.138 | [4] 0.033 | [5] -0.004 | tipifarnib -0.075 | mubritinib -0.078 | [6] 0.131 | [7] 0.035 | [8] 0.015 | [9] -0.123 | entinostat 0.036 | vorinostat 0.003 | citarinostat 0.063 | silmitasertib 0.106 | [10] 0.027 | [11] 0.028

SLC38A9 (UniProt Q8NBW4)
Chain of UniProt Q8NBW4 (Q8NBW4 whole entry, looked up): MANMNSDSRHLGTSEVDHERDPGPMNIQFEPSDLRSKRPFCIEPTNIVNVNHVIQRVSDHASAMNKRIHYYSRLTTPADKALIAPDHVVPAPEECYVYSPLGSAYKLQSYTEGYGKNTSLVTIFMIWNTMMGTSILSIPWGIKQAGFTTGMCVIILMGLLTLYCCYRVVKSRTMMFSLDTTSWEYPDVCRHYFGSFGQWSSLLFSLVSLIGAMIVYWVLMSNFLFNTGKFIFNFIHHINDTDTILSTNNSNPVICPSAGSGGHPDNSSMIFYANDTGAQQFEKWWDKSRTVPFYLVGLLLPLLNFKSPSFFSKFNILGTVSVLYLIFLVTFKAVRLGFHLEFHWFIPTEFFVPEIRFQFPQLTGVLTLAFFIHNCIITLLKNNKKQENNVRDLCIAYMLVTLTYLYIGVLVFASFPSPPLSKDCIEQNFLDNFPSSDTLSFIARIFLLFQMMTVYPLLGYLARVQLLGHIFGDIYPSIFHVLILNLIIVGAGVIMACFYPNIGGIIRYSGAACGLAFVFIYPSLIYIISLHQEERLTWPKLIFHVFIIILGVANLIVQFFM
inactive: bafetinib -0.022 | [1] -0.04 | nilotinib 0.02 | [2] 0.05 | dasatinib 0.094 | [3] -0.081 | [4] -0.017 | [5] -0.034 | tipifarnib 0.038 | mubritinib 0.046 | [6] -0.129 | [7] 0.009 | [8] -0.113 | [9] -0.025 | entinostat 0.034 | vorinostat 0.007 | citarinostat 0.004 | silmitasertib 0.035 | [10] -0.044 | [11] -0.043
